# From ChEMBL document CHEMBL3988442, “University of Dundee, Small-Polar-MMV Screening Library” (2021)
# The whole screen tested about 53,000 compounds, of which about 900 (1.7%) showed an effect of 50% or more. The sample as a whole holds a higher share of strong results than the screen did.
# Tested on: Mycobacterium tuberculosis
# Experiment: Cornell - Phenotypic assay to identify agents that inhibit growth of Mycobacterium tuberculosis
# Type: functional
# Set-up: scale not given: direction of the effect not stated beside the values
# Conditions: 10 mM as filed; unlikely as a test dose
row,SMILES,Percent Effect
1,CCN(Cc1ccc2c(c1)OCCO2)S(=O)(=O)N(C)C(C)C,54.92%
2,Cc1cc2c(=O)n(CC(=O)N3CCn4cccc4C3C(C)C)cnc2s1 (stereo unspecified),56.81%
3,O=C(O)C(F)(F)F.c1cnc(N2C[C@@H]3COC[C@]3(COCC3CCCC3)C2)nc1,53.05%
4,Cc1nc(CNC2CCN(Cc3ccccc3)C2)sc1C (stereo unspecified),5.497%
5,Cc1csc(N2CCCN(C(=O)c3csc(C)n3)CC2)n1,20.78%
6,CCC1CNCc2cc3c(OC)ccc(OC)c3nc2O1 (stereo unspecified),6.248%
7,Cc1c(C(=O)NC(C)C(C)C)nnn1-c1cccc2c1CCN(C)C2 (stereo unspecified),4.546%
8,NC(=O)c1ccc(NC(=O)Cn2cc(I)cn2)cc1,12.21%
9,CCN(Cc1ccc(C(C)C)cc1)C(=O)c1csc(CN(C)C)n1,-18.18%
10,CS(=O)(=O)NC[C@H]1OC[C@H]2CN(CCc3ccccc3)CC[C@H]21.O=C(O)C(F)(F)F,1.676%
11,CCOc1cccc2c1OCC(C(=O)NS(=O)(=O)c1ccc(Cl)s1)=C2,9.699%
12,CC(C)CNC(=O)CNC(=O)c1nc(Cc2c(Cl)cccc2Cl)no1,50.66%
13,Cc1ccccc1C(=O)N1C[C@@H](O)[C@H](N2CCOCC2)C1,51.24%
14,CCS(=O)(=O)N1CCc2c(nc(C3CCCN3)nc2NC)C1.Cl (stereo unspecified),-16.35%
15,COC(=O)Cn1c(=O)nc2n1C(=O)N(c1cccc(C)c1)C2,2.841%
16,Clc1cnc(NCc2ccccc2N2CCOCC2)nc1,11.26%
17,Cc1nc(C)c(C(=O)N2CCCC2c2nnc3n2CCCCC3)s1 (stereo unspecified),13.16%
18,COc1cccc(-c2cccc(-c3ccn(CC4COCCO4)n3)c2)n1 (stereo unspecified),-2.003%
19,Cc1ccc2c(CC(=O)N(C)CCN(C)C)c(C)[nH]c2c1C.O=C(O)CC(O)(CC(=O)O)C(=O)O,8.878%
20,CN(C)c1ncc(CN2CCCC(Nc3ccc4c(c3)OCCO4)C2)s1 (stereo unspecified),37%
21,CN(CCCc1cnn(C)c1)Cc1cc2n(n1)CCCNC2,18.02%

row,SMILES,Percent Effect
1,O=C(NCCn1ccnc1)c1cccc(Br)c1,9.854%
2,CCOc1ccccc1CNC(=O)c1cnn(CC)c1C(F)(F)F,4.777%
3,Cc1nc(NC2CCCCC2)cc(C2CCCNC2)n1.Cl (stereo unspecified),-33.64%
4,COCCO[C@@H]1CCN(C(=O)c2ccnnc2)[C@H]1Cc1cnn(C)c1,2.018%
5,CCCn1cc(-c2cc(-c3ccoc3)c(C#N)c(N)n2)c(C)n1,46%
6,CCCn1nnnc1CN(c1ccc(C)cc1)C(C)C,13.52%
7,CC(=O)N1CCC(CSCc2ccco2)CC1,7.881%
8,Cc1nc(C)n(CC2CCCN2Cc2cccc3c2OCCO3)n1 (stereo unspecified),-6.241%
9,CC(C)CN1CCC(c2nc3ccc(NC(C)C)cn3n2)CC1.O=C(O)C(F)(F)F.O=C(O)C(F)(F)F,2.767%
10,Cn1cnc(CN2Cc3nccn3CC2c2ccccc2)c1 (stereo unspecified),25.78%
11,N#Cc1ncn(CCC(=O)Nc2ccc(F)c(F)c2)n1,34.8%
12,Cc1cccc(OCC(O)CNCc2c(C)nn(C)c2N(C)C)c1 (stereo unspecified),33.74%
13,CC(C)COC(=O)N1CC(=O)N(Cc2ccc(Cl)cc2)CC(O)C1 (stereo unspecified),-5.11%
14,COc1ccccc1N1CCC(CNCc2cccc(C#N)c2)C1 (stereo unspecified),33.02%
15,CN(C)CC1(O)CCN(C(=O)Cc2ccc(Cl)c(Cl)c2)C1 (stereo unspecified),-11.99%
16,COCC(=O)N(Cc1ccc2cc[nH]c2c1)C1CC1,57.03%
17,CC(Nc1cccc(COCc2ccco2)c1)C(=O)NC(N)=O (stereo unspecified),25.61%
18,Cc1cc(CNc2cc(Cl)ccc2Cl)no1,51.97%
19,N#Cc1ccc(C(=O)O)nc1/C=C/c1cccc(Cl)c1,-13.81%
20,CCn1nc(C)c2nc(C)nc(NCCc3ccc(C)cc3)c21,87.9%
21,O=C(Nc1ccc(Br)cc1F)c1ccc(N2CCOCC2)nn1,-1.334%

row,SMILES,Percent Effect
1,CC(C)(C)C(=O)Nc1ccc(Oc2ccsc2C(=O)O)cc1,16.22%
2,CCn1cc(-c2cc(C(F)(F)F)nc(NC3CCCC3)n2)c(C)n1,101.8%
3,COCc1nc2cc(NCc3ccc(CO)o3)ccc2o1,97.16%
4,CC(C)C(=O)Nc1cccc(OCC(=O)NCc2ccccc2F)c1,6.908%
5,COc1cccc(CC2CN(C3CC(C)(C)NC(C)(C)C3)CCO2)c1 (stereo unspecified),-51.86%
6,CC[C@@H]1N(CC2CC2)CCC[C@]12CCC(=O)N2CCOC.O=C(O)C(F)(F)F,52.28%
7,CN(C)[C@@H]1CN(C(=O)c2cc3cccc(F)c3[nH]2)C[C@H]1O,57.85%
8,CNC(=O)[C@@H]1CN(C(=O)COC)C[C@H]1c1ccnc(N2CCCC2)n1,50.96%
9,CNC(=O)Cn1c(-c2ccco2)nn(-c2ccccc2OC)c1=O,-0.5787%
10,COc1ccc(OC)c(Sc2ncccc2C(=O)NCCSC)c1,-9.266%
11,Cc1cc(-c2ccccc2Cl)nc(N)n1,22.73%
12,Cc1ncc(C(=O)OCC2CCN(c3ccccc3)C2)s1 (stereo unspecified),-13.58%
13,CC(C)Nc1nc(N2CCCC2)nc2c1CN(c1ncc(F)cn1)CC2,82.11%
14,CCOc1ccc(NC(=O)NCc2csc(NC)n2)cc1C,21.98%
15,CCc1ccc(N2CCC(NS(=O)(=O)N(CC)CC)CC2)cc1,14.08%
16,CCC(CC)CN1CCN(CC(=O)Nc2ccc3nsnc3c2)CC1,23.66%
17,CCCC(=O)NCC(Cc1cccc(F)c1)N1CCCC1=O (stereo unspecified),2.564%
18,CN(C)Cc1cc(=O)n2c(n1)CN(C(=O)c1ccc[nH]1)CCC2.O=C(O)C(F)(F)F,-35.4%
19,CNC(=O)NCC1CCC2(CCN(C(=O)c3ccccc3)CC2)CO1 (stereo unspecified),2.943%
